Active and inactive are the calls of the source. The calls were made as follows: active = hit-call score of the fitted dose curve at least 0.9, where 1 is the maximum; inactive = score below 0.9.

Read-out in this test: Monocyte Chemoattractant Protein-1 (MCP1), CCL2 (gene 6347)
Kind of test: BSK_LPS_MCP1: BioMAP Diversity Plus: LPS Assay for Monocyte Chemoattractant Protein-1 (MCP1) Biomarker Activity (AID 2283081).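 As to AC50: co-culture stimulated with LPS.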 The following applies: primary human HUVEC with PBMC; actives raise or lower the signal. On the procedure: BSK_LPS is a cell-based, multiplexed-readout assay that uses umbilical vein endothelium and peripheral blood mononuclear cells, a human vascular primary cell co-culture, with measurements taken at 24 hours after chemical dosing in a 96-well plate.BSK_LPS_MCP1 is an assay component measured in the BSK_LPS assay. It measures MCP-1 antibody related to regulation of gene expression using ELISA technology.Data from the assay component BSK_LPS_MCP1 was analyzed into 1 assay endpoint. This assay endpoint, BSK_LPS_MCP1, was analyzed with bidirectional fitting relative to DMSO as the negative control and baseline of activity. Using a type of binding reporter, gain or loss-of-signal activity can be used to understand changes in the signaling as they relate to the gene CCL2. Furthermore, this assay endpoint can be referred to as a primary readout, because this assay has produced multiple assay endpoints where this one serves a signaling function. To generalize the intended target to other relatable targets, this assay endpoint is annotated to the cytokine intended target family, where the subfamily is chemotactic factor.
The levels of cell surface (or secreted, indicated by the prefix "s") biomarker endpoints were measured by ELISA. Overt cytotoxicity to cells in confluent adherent cultures (all systems other than the BT system) was assessed by measuring total protein levels using sulforhodamine B (SRB) staining in parallel cultures at the time of biomarker measurements, indicated as SRB endpoints. For proliferation assays for adherent cell types, individual cell types are cultured at sub-confluence and relative cell numbers quantified by SRB staining at time points optimized for each system (48 h: 3C and CASM3C systems; 72 h: BT and HDF3CGF systems; 96 h: SAg system). SRB was performed by staining cells with 0.1% SRB after fixation with 10% TCA and reading wells at 560 nm.Viability and proliferation of PBMC (T cells) was quantified by Alamar Blue reduction for the SAg and BT systems. For PBMC viability (referred to as PBMC Cytotoxicity within the assay endpoint names), cells were plated (75,000/well in a 96-well plate) and then chemical samples added for 1 h before addition of activators, SEB and TSST-1 (20 ng/mL final concentration each). Cells were incubated for 90 h. Then, Alamar Blue (20 uL/well) (Invitrogen, Cat DAL1100) was added for 6 h, and the plates were read with a fluorescence microplate reader at 546/580 nm (excitation/emission). For PBMC proliferation, cells were plated and activated as above but incubated for only 16 h prior to addition of Alamar Blue. Plates were read after 6 h.
On to `NNC(=O)c1ccncc1`, for which the result was inactive.

Consider `OCCNCCO`, for which the result was inactive. In the case of `Cn1cc[nH]c1=S`, the result was inactive. With `CCc1cccc(CC)c1N`, the outcome was inactive. For `O=S(=O)(O)CCC(F)(F)C(F)(F)C(F)(F)C(F)(F)C(F)(F)C(F)(F)F`, the result was inactive.

Consider `NC(=O)N(O)[C@@H]1COc2cc(OCc3ccccc3)ccc21`, for which the result was inactive. Consider `Cc1ccc(S(=O)(=O)NC(=O)NN2CCCCCC2)cc1`, for which the outcome was inactive. As to `OC(CCl)CCl`, the outcome was inactive. By AC50 is commonly meant the midpoint of the concentration-response curve, whichever way the signal moves. For the compound `CCCCCCCCCCCCCCO`, the AC50 is 31.2 µM (active). Take `CCCCCCCC/C=C\CCCCCCCC(=O)OC[C@@H](O)[C@H]1OC[C@H](O)[C@H]1O`: the outcome was inactive. With `C=CN1CCCC1=O`, the result was inactive. For `OC(O)(C(F)C(O)(O)C(F)(F)F)C(F)(F)F`, the outcome was inactive.

`OCc1ccccc1`: the result was inactive.

Take `OC[C@H]1O[C@@H]2O[C@H]3[C@H](O)[C@@H](O)[C@@H](O[C@H]4[C@H](O)[C@@H](O)[C@@H](O[C@H]5[C@H](O)[C@@H](O)[C@@H](O[C@H]6[C@H](O)[C@@H](O)[C@@H](O[C@H]7[C@H](O)[C@@H](O)[C@@H](O[C@H]1[C@H](O)[C@H]2O)O[C@@H]7CO)O[C@@H]6CO)O[C@@H]5CO)O[C@@H]4CO)O[C@@H]3CO`: the outcome was inactive. Turning to `C[C@@H](Oc1ccc(CNC(=O)c2cccnc2Oc2ccc3c(c2)OCO3)c(F)c1)C(=O)O`, the outcome was inactive. For `CCCCCCOC(=O)CC(CC(=O)OCCCCCC)(OC(=O)CCC)C(=O)OCCCCCC`, the outcome was inactive. For the compound `CC(C)CCCCCCOC(=O)C1CCCCC1C(=O)OCCCCCCC(C)C` (stereo not given), the outcome was inactive.

`FC(F)(F)COC(OCC(F)(F)F)OCC(F)(F)F`: the result was inactive. `CC(C)c1nnc2ccc(-c3ocnc3-c3cc(F)ccc3F)cn12`: the AC50 is 4.6 µM (active). On to `O=C1CN(N=Cc2ccc([N+](=O)[O-])o2)C(=O)N1`, for which the result was inactive. As for `COc1cc2c(c(OC)c1OC)-c1ccc(OC)c(=O)cc1[C@@H](NC(C)=O)CC2`, the result was inactive.

Take `C[Si](C)(C)C(F)(F)C(F)(F)C(F)(F)F`: the outcome was inactive. Take `C=CCc1cc(S(=O)(=O)c2ccc(O)c(CC=C)c2)ccc1O`: the AC50 is 15.8 µM (active). As for `O=C(O)c1cccc(C(=O)O)c1`, the result was inactive.

For the compound `CCCCCOC(C)=O`, the outcome was inactive. `FC(F)(F)C(F)(F)C(F)(F)C(F)(F)C(F)(F)C(F)(F)I`: the result was inactive. Same read-out and setting: the result for `CCCCCCCCN(C)C` reads “inactive”. As to `Cc1cccc(O)c1C`, the outcome was inactive. On the same count and under the same terms, with `CC1(C)C(=O)N(Cl)C(=O)N1Cl` the entry was “inactive”. As for `CC(C)CC(C)O` (stereo not given), the outcome was inactive. As for `CCCCN1C(=O)[C@@H]([C@H](O)C2CCCCC2)NC(=O)C12CCN(Cc1ccc(Oc3ccc(C(=O)O)cc3)cc1)CC2`, the outcome was inactive. In the case of `c1ccc2c(c1)-c1cccc3c1c-2cc1ccccc13`, the outcome was inactive. In the case of `CCOC(N)=O`, the result was inactive. Same read-out and setting: the result for `c1ccc2cc3ccccc3cc2c1` reads “inactive”. With `O=C(O)c1cccc(C[C@@H]2COc3ccc(OCc4nc5cc(F)ccc5s4)cc3[C@@H]2O)c1`, the outcome was inactive. In the case of `CCCc1ccccc1`, the outcome was inactive. On the same count and under the same terms, the result for `OCCC(F)(F)C(F)(F)C(F)(F)C(F)(F)F` reads “inactive”. Turning to `CCN(CC)C(=S)SSC(=S)N(CC)CC`, the AC50 is 29.5 µM (active). Regarding `CCCCCCCC1CCC(=O)O1` (stereo not given), the result was inactive.

Take `OCc1c[nH]c2ccccc12`: the result was inactive.

The record behind these values is PubChem BioAssay (EPA / NIEHS).
